Results on 40 sequences are retold here after the OligoGym collection.
Also: reference of the scale not given here.

For the first assay, the target named is NRN1. Put plainly: pooled miR-30 sensor sort-seq; sequence = guide strand. The note with it: shRNA.
The sequence TTGAAGACCGCATCGCACTTGC yielded a sensor-assay potency score (higher = more potent) of 0.325. Same read-out and setting: in the case of TCAGTGAAATATATCTGCCGTT it was -1; in that of TTGTCGTCCAGGCCCTGCGGGT, -1.62; in that of ATCAGTGAAATATATCTGCCGT, -0.0404. Still for that read-out and setting: in the case of TTCGTCTTGTCGTCCAGGCCCT it was -0.542; in that of TGATGTTCGTCTTGTCGTCCAG, -0.489. On the same count and under the same terms, in the case of TCGTCTTGTCGTCCAGGCCCTG it was -1.79; in that of TTGGATGTTGAGGTTTTTGGAT, -0.637; in that of TTGATGTTCGTCTTGTCGTCCA, 0.18. Regarding TTATCCCACATATCTTTCGCCC, the sensor-assay potency score (higher = more potent) was -1.13. Still for that read-out and setting: in the case of TCTTGATGTTCGTCTTGTCGTC it was -0.712; in that of TTCTTTTCTCAGTTTATCCCAC, -0.535.

Another assay has as its target NRTN. The description is as above. As to conditions: shRNA.
In turn, AACAGCACCGTCTCGTCGGACG gave a sensor-assay potency score (higher = more potent) of -1.59. Turning to TCCTCGTAGGCCGTCGGGCGGC, the sensor-assay potency score (higher = more potent) was -1.9. Still for that read-out and setting: in the case of TCTCAGTACAGTTATCGCGAGA it was -1.15.

As for TCGTCCTCGTAGGCCGTCGGGC, the sensor-assay potency score (higher = more potent) is -1.36.

ATGGACAGCACGGAGCTGCAGA had a sensor-assay potency score (higher = more potent) of -1.37.

TATCTCAGTACAGTTATCGCGA showed a sensor-assay potency score (higher = more potent) of 0.0428. The same measure, in the same setting: in the case of TCGTCGCAGCCCGAGGTCGTAG it was -1.65; in that of TGCACCGTGTGGTAGCGGCTGT, -1.01. For TAGCGGAACAGCACCGTCTCGT, the sensor-assay potency score (higher = more potent) was -0.209. Same read-out and setting: in the case of TGGCGCAGTCGTCGCAGCCCGA it was -1.96.

In the next assay the target is NRXN1. The assay is described as above. The note with it: shRNA.
TATTTTTATATACAACCTCTTT yielded a sensor-assay potency score (higher = more potent) of -1.15. The same measure, in the same setting: in the case of TATCATTGAGGTTATAGCCAGC it was -0.792. Same read-out and setting: under TTTCTTTAGCTACTCCTCCTAT stands -0.523. The same measure, in the same setting: in the case of ATTGTTGCAAGCACACACCTTG it was -0.22. With TTGAACTTCAGCCATTTGCCGG, the sensor-assay potency score (higher = more potent) is -0.927.

On to TAAGTTTATATTATGTCTCAGA, for which the sensor-assay potency score (higher = more potent) was -0.557.

Take TAAAGATATATGTCGTCCCAGG: the sensor-assay potency score (higher = more potent) was -1.02. On to TAGAATTAATCCATCTAGGGAT, for which the sensor-assay potency score (higher = more potent) was -0.432. On the same count and under the same terms, in the case of TTTGTGTCAATCTTTACAGTGT it was 0.163; in that of AAGATTGACATAATCAGCCGAT, 0.46. On the same count and under the same terms, under TATTTCTATACAAGTGTCCATT stands -1.16; under TTTTGAGACAAGTCGTAGCAGA, -0.143.

A further assay has as its target NT5C3L. The assay is described as above. As to conditions: shRNA.
TTGGACTCTCTAACCACCTGGG returned a sensor-assay potency score (higher = more potent) of 0.443. On the same count and under the same terms, in the case of TCAGAAATCACCTGTAACCGGT it was -0.094. Still for that read-out and setting: in the case of TAGCCCGTTGACCACATCCAGA it was -1.7; in that of TGGAACACTTTCATCTGTCGGA, -0.0202; in that of ATTGGACTCTCTAACCACCTGG, 0.547.

TAGAGCACTGACATGCTGTGGT gave a sensor-assay potency score (higher = more potent) of 0.517.
